Measured values taken from PubChem BioAssay AID504621 (Broad Institute, 2011).
Out of some 310,000 compounds screened, about 970 (0.31%) were called active. What follows is part of a selection rich in actives, with near analogues and random picks from the rest. Values without a mark were called inactive.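 Rule for the calls: active = every replicate shows inhibition above about 80%, whatever the replicate mean (limit read from the data); inconclusive = mean inhibition reaches the set limit but some replicate falls short; inactive = the rest.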

Assay: reduced ATP signal of yeast carrying P. falciparum Hsp90 – S. cerevisiae, BacTiter-Glo luminescence, single point, set 2, antimalarial PfHsp90 inhibitor project, primary screen (AID 504621);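 note: yeast relying on Plasmodium falciparum Hsp90 in place of its own; 0% = DMSO neutral controls and 100% = 20 µM radicicol positive controls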
Conditions: S. cerevisiae expressing PfHsp90, growth, 48 h, at 9.4 µM, active compounds read high, yeast lacking PDR1 and PDR3 efflux regulators

| SMILES | inhibition |
| --- | --- |
| COc1ccc(CCNC(=O)COc2cc(C)cc3oc(=O)c(C)c(C)c23)cc1OC | -2.49% |
| Cc1cc(NC(=O)C(C)SCC(=O)Nc2cccc(S(=O)(=O)N3CCCCCC3)c2)no1 (centres undefined) | -41.5% |
| CCCCNC(=O)C(C)N(CCN(C)C)C(=O)CCCCCN1C(=O)NC(c2ccc(Cl)cc2)C(C(=O)OCc2ccccc2)=C1C (centres undefined) | -0.725% |
| O=C(Cc1ccccc1)n1nc(-c2ccccc2)nc1NCc1ccco1 | -9.78% |
| CC(C)N(C(=O)[C@H]1C[C@H](CC(=O)NC(C)(C)C)C(=O)N2CCc3c([nH]c4ccc(Cl)cc34)[C@]12C)C(C)C | 21.3% |
| Nc1ccc2c(c1)C(O)c1ccc(Cl)cc1-2 (centres undefined) | -1.88% |
| Cc1cc(-c2n[nH]c(=S)n2/N=C/C(Br)=C/c2ccccc2)n[nH]1 | 109% (active) |
| CC1(C)C(=O)CCC2(C)C1=CCC1C2C(=O)CC2(C)C1CCC2(O)C(=O)CO (centres undefined) | 20.2% |
| CC1=C/C(=N\OS(=O)(=O)c2ccccc2)C=CC1=O | 100% (active) |
| O=C(O)c1ccc(NN=CC2=C(N3CCOCC3)/C(=C/c3ccccc3)CC2)cc1 | -30.6% |
| Oc1c(CN2CCN(c3ccc(F)cc3)CC2)cc(Cl)c2cccnc12 | 136% (active) |
| C[C@@H]1C[C@@H]2O[C@H]2/C=C\C=C\C(=O)Cc2c(Cl)c(O)cc(O)c2C(=O)O1 | 95% (active) |
| COc1ccc(-c2ccc3c(c2)[C@@H]2C[C@H](N(C)S(=O)(=O)c4ccccc4)[C@H]([C@H](C)O)C(=O)N2CC3)cc1 | 6.39% |
| COc1ccc(CCC(=O)Nc2ccc(Cl)c(S(=O)(=O)N3CCOCC3)c2)cc1OC | -12.1% |
| CCc1ccc(C(=O)C(C)OC(=O)CN2C(=O)NC3(CCCC3)C2=O)cc1 (centres undefined) | -1.32% |
| Oc1c(Cl)cc(Cl)c(Cl)c1Cc1c(O)c(Cl)cc(Cl)c1Cl | 108% (active) |
| Oc1cccc(/C=N/Nc2ccc(Cl)nn2)c1O | 1.34% |
| COc1ccc(C2=Nn3c(nnc3-c3ccccc3OC)SC2)cc1OC1CCCC1 | 1.24% |
| O=C(NNC(=O)c1ccccc1O)c1ccccc1O | -9.27% |
| COc1cccc(C=CC(=O)C=CC=Cc2ccccc2)c1 | 16.4% |
| CC(C)(C)c1cc(C(=O)N/N=C/c2ccc([N+](=O)[O-])s2)n[nH]1 | -5.37% |
| CCN(C(=O)C1CCCN(c2nc(-c3ccc(OC)cc3)no2)C1)c1ccc(OC)cc1 (centres undefined) | 103% (active) |
| COC(=O)c1ccc(COc2ccc(/C=C/C(=O)c3ccc(OC)c(CSCC(=O)O)c3)cc2OC)cc1 | 1.15% |
| Oc1ccc(Br)cc1/C=N/Nc1ccccn1 | 107% (active) |
| O=C(Cc1ccc(Cl)c(Cl)c1)Nc1ccc(SC(F)F)cc1 | 12.6% |
| COc1ccc(-c2nn(-c3ccccc3)cc2/C=N/Nc2ccccn2)cc1OC | -22% |
| Cc1ccc(OCCCn2c(=O)oc3ccccc32)cc1 | -16.3% |

| SMILES | inhibition |
| --- | --- |
| Cc1cccc(CS(=O)(=O)c2ncc(Cl)c(C(=O)Nc3ccc(F)cc3)n2)c1 | 105% (active) |
| Cc1ccccc1NCC(=O)N/N=C\c1ccc([N+](=O)[O-])s1 | -6.37% |
| CCOc1ccc(NC(=O)c2nc(SCC)ncc2Cl)cc1 | 15.7% |
| CCOC(=O)c1ccc(N2C(=O)CC(N3CCC(C(=O)OCC)CC3)C2=O)cc1 (centres undefined) | 94.1% (active) |
| Cc1c[n+]([O-])ccc1[N+](=O)[O-] | 4.7% |
| CCOC(=O)c1ccc(N2C(=O)CC(N3CCN(C(=O)c4ccccc4)CC3)C2=O)cc1 (centres undefined) | 18.7% |
| O=C(CSc1ccc(-c2ccco2)nn1)Nc1cccc(F)c1 | -6.54% |
| COc1cc(C(=O)NCc2ccncc2)cc(Br)c1OCc1ccccc1 | 46.3% |
| CC(=O)N(C1=C(Cl)C(=O)c2ccccc2C1=O)c1ccc(C(=O)O)cc1 | 13.4% |
| CC(C)c1ccc(C=NNc2ccc([N+](=O)[O-])cn2)cc1 | -14.5% |
| CCOC(=O)[C@H]1[C@H]2COc3ccc(Br)cc3[C@@H]2N2C(=O)CN(C)C(=O)[C@@]12C | 3.33% |
| CCN1CCC(O)(/C=C/c2ccc(C)cc2)C(C(=O)/C=C/c2ccc(C)cc2)C1 (centres undefined) | 19.6% |
| O=C(Nc1ccccc1)c1ccco1 | 1.65% |
| C/C(=N\Nc1ccc(Cl)nn1)c1ccccc1O | 2.56% |
| CC(C=Cc1ccccc1)=NNS(=O)(=O)c1ccc([N+](=O)[O-])cc1 | -1.29% |
| CCN(CC)CCCC(C)n1c2nc(=O)[nH]c(=O)c-2nc2cc(Cl)ccc21 (centres undefined) | -9.23% |
| O=C1/C(=C\c2ccc([N+](=O)[O-])cc2)CS(=O)(=O)C/C1=C/c1ccc([N+](=O)[O-])cc1 | 104% (active) |
| O=S(=O)(NC1CC2CCC1C2)c1ccc(Cl)cc1 (centres undefined) | 104% (active) |
| COc1ccc(C(=O)/C=C/c2ccc(OC3CSC3)cc2)cc1 | 12.6% |
| CC(=O)Oc1ccccc1C1=NN(C(C)=O)C(c2ccccc2)C1 (centres undefined) | 6.42% |
| COc1ccc(C(C[N+](=O)[O-])n2nc(C)cc2C)cc1 (centres undefined) | 104% (active) |
| O=C(Nc1ccccc1Cl)O/N=C(/c1ccccc1)c1ccccn1 | 9.66% |
| CCN(CC)S(=O)(=O)c1ccc(N2CCCC2)c(NC(=O)c2ccc([N+](=O)[O-])o2)c1 | 7.78% |
| COc1cccc(/C=N/Nc2cc(C)nc(-c3ccccc3O)n2)c1O | -15.4% |
| O=C1OCC2=C1C(c1ccc(Cl)cc1)c1cc3c(cc1O2)OCO3 (centres undefined) | -15.7% |
| Cc1cccnc1NC(=O)c1cccc(S(=O)(=O)N2CCN(c3ccc(F)cc3)CC2)c1 | -4.19% |
| Cc1cccc(NC(=S)N2CCC(C(=O)c3ccc(F)cc3)CC2)c1 | -3.65% |
